Reference: PubChem BioAssay (NCI)
The panel holds about 83,000 compounds, 20% with a hit somewhere; the sample as a whole holds those more often.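 Growth was measured after 48 h exposure to one concentration of compound in 96-well plates. Values under 10 count as active.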 Unmarked numbers belong to inactive results. Calls of active or inactive are those of the source.

System: SW-620 colon
Experiment: NCI-60 one-dose screen, 48 h (100 = growth as untreated, 0 = no growth, -100 = all killed)
Details: 10 µM

Q: Which growth does the source give for `COc1ccc(C(C)=C(c2ccc(OCCCN(C)C)cc2)c2ccc(OCCCN(C)C)cc2)cc1` here?
A: -59.4% (active)

Q: `O=C(NCCCCC(c1ccc(F)cc1)c1ccc(F)cc1)NCCCc1cccnc1` was tested. Which growth did it give?
A: 17.3%

Q: With `O=C(Nc1cccc(-c2cn(-c3ccc4oc(=O)ccc4c3)nn2)c1)Nc1cc(C(F)(F)F)cc(C(F)(F)F)c1` as the molecule, how does the growth read?
A: 56.6%

Q: How did the growth turn out when `CC(C)Sc1nc(NC2CC2)c(C#N)c(-c2ccccc2)n1` was run?
A: 100%

Q: How did the growth turn out when `COc1ccc(CN2[C@@H](C(=O)NCc3ccc(C(=O)NO)cc3)Cc3c([nH]c4ccccc34)[C@@H]2C)cc1` was run?
A: -31.3% (active)

Q: For `COC1=C[C@]23CCC(=O)N2CCc2cc4c(cc2[C@@H]3[C@@H]1OC(=O)CCCC(C)C)OCO4`, which growth is on record?
A: 63%

Q: How did the growth turn out when `C=CC(=O)Nc1ccc(C(=O)/C=C/c2ccc(N(C)CCF)cc2)c(O)c1` was run?
A: 5.99% (active)

Q: Which growth does the source give for `OCc1[nH]nc2cc(Nc3ncc4ccc(Br)c(OC5CCC(O)CC5)c4n3)ccc12` (configuration not stated) here?
A: -18.6% (active)

Q: `OCCNc1oc(-c2ccccc2)nc1[P+](c1ccccc1)(c1ccccc1)c1ccccc1` was tested. Which growth did it give?
A: 13.5%

Q: With `CCCCOc1ccc(Nc2nc3ccccc3nc2Nc2ccc(OCCCC)cc2)cc1` as the molecule, how does the growth read?
A: 96.3%

Q: With `C=C[C@@]12CN3CC[C@]1(O)[C@@](C(=O)OC)(CO2)c1[nH]c2ccccc2c1C3` as the molecule, how does the growth read?
A: 55%

Q: For `COc1ccc(NC(=O)CSc2nnc(-c3ccc4nc(-c5ccc(Cl)cc5)[nH]c4c3)o2)cc1`, which growth is on record?
A: 1.97% (active)

Q: How did the growth turn out when `Cc1ccc(-c2ccc(SCC(=O)Nc3ccc(Cl)c(C(F)(F)F)c3)nn2)cc1` was run?
A: 24.2%

Q: `CN1CCN(Cc2ccc(NC(=O)c3cncc(C#Cc4cnc5ccc(N[C@H]6CCOC6)nn45)c3)cc2C(F)(F)F)CC1` was tested. Which growth did it give?
A: -69.8% (active)

Q: `CN(C)c1ccc(/C=C/c2nc3ccccc3c(=O)n2CC(=O)Nc2ccccc2)cc1` was tested. Which growth did it give?
A: 57.8%

Q: `COc1ccccc1NCc1ccc(CO)n1-c1ccc(C)cc1` was tested. Which growth did it give?
A: 109%

Q: Which growth does the source give for `Cc1ccc(-c2nc3ccc(C(=O)N=Nc4c(O)[nH]c5ccc(Cl)cc45)cc3[nH]2)cc1` here?
A: -34% (active)

Q: `CN1CCN(c2ccc(Nc3nc(N4CCN(S(=O)(=O)c5ccc(Cl)cc5)CC4)c4sccc4n3)cc2)CC1` was tested. Which growth did it give?
A: -52.2% (active)

Q: `N#Cc1c(-c2ccc(Cl)cc2)cc(-c2ccccc2)nc1OCc1ccccc1` was tested. Which growth did it give?
A: 84%

Q: With `CN1CCO/C1=C(/NC(=O)c1ccc(Cl)cc1)[P+](c1ccccc1)(c1ccccc1)c1ccccc1` as the molecule, how does the growth read?
A: 97.1%

Q: `O=C(Cc1ccc2c(c1)CN(C1CCC(=O)NC1=O)C2=O)NCCc1ccccc1` (configuration not stated) was tested. Which growth did it give?
A: 10.6%

Q: `N#Cc1c(NC(=O)c2ccc(C(F)(F)F)c(Cl)c2)sc2c1CCC(=O)C2` was tested. Which growth did it give?
A: -56.8% (active)

Q: With `COc1ccc2[nH]c(=O)c(CSc3nccc(-c4ccc(Cl)cc4)n3)cc2c1` as the molecule, how does the growth read?
A: 45.4%

Q: `C=C1CCC2C3(C)COC(c4c(F)cccc4F)OC3CCC2(C)C1C/C=C1/C(=O)OCC1O` (configuration not stated) was tested. Which growth did it give?
A: -41.4% (active)

Q: `COc1ccc([C@H]2C(C(=O)c3ccc(Cl)cc3)C3(N[C@@H]2c2ccccc2)C(=O)Nc2ccc(Cl)cc23)cc1` (some centres not stated) was tested. Which growth did it give?
A: 4.15% (active)

System: MCF7 breast
Experiment: as above
Details: 10 µM

Q: Which growth does the source give for `N#Cc1ccc(-c2nn(-c3ccc(C(=O)O)cc3)cc2CNc2cc(Cl)cc(C(F)(F)F)c2)cc1` here?
A: 5.75% (active)

Q: For `CN1C(=O)N(C)C2SC(N/N=C/c3ccccc3F)=NC21` (configuration not stated), which growth is on record?
A: 32%

Q: How did the growth turn out when `COc1cc2c(cc1OC)/C(=C\c1sc(Nc3ccc(O)cc3)nc1O)C(C(=O)O)=N2` was run?
A: 12.3%

Q: `CN1CCN(c2ccc(C(=O)/C=C/c3cc(C(F)(F)F)ccc3Cl)cc2)CC1` was tested. Which growth did it give?
A: -85.3% (active)

Q: How did the growth turn out when `CC(=O)c1cc(C(=O)c2ccc3c(c2)NC(=O)CO3)n2ccc3ccccc3c12` was run?
A: 64%

Q: With `COc1ccc(C(=O)NC(=S)N2CCN(c3ncnc4c3cnn4-c3ccccc3)CC2)cc1` as the molecule, how does the growth read?
A: 54.3%

Q: For `CC(=O)Nc1nc(-c2ccc(N3CCN(C)CC3)c(NS(=O)(=O)c3cccc4c(N(C)C)cccc34)c2)cs1`, which growth is on record?
A: 34.9%

Q: How did the growth turn out when `O=[N+]([O-])c1ccc(-c2nc(-c3ccccc3)c(-c3ccccc3)n2-c2ccc(S(=O)(=O)Nc3ncccn3)cc2)cc1` was run?
A: 29.3%

Q: How did the growth turn out when `O=C(c1ccc(Cl)cc1)C1[C@H](c2ccc(Br)cc2)[C@@H](c2ccccc2)NC12C(=O)Nc1ccc(Br)cc12` (some centres not stated) was run?
A: -43.3% (active)

Q: With `O=C(CSc1nnc(-c2c[nH]c3ccccc23)n1-c1ccccc1)c1ccc(Cl)cc1` as the molecule, how does the growth read?
A: 38.4%

Q: With `Cc1noc2c(Cc3ccccc3)nn(CC(=O)N/N=C/c3ccc(Cl)cc3)c(=O)c12` as the molecule, how does the growth read?
A: 51.9%

Q: `O=C(NO)c1ccc(CNC(=O)[C@H]2Cc3c([nH]c4ccccc34)[C@H](c3ccc(Cl)cc3)N2)cc1` was tested. Which growth did it give?
A: 3% (active)

Q: `COc1ccc(C(C)=C(c2ccc(OCCCN(C)C)cc2)c2ccc(OCCCN(C)C)cc2)cc1` was tested. Which growth did it give?
A: -69.5% (active)

Q: With `O=C(NCCCCC(c1ccc(F)cc1)c1ccc(F)cc1)NCCCc1cccnc1` as the molecule, how does the growth read?
A: 13.2%

Q: `O=C(Nc1cccc(-c2cn(-c3ccc4oc(=O)ccc4c3)nn2)c1)Nc1cc(C(F)(F)F)cc(C(F)(F)F)c1` was tested. Which growth did it give?
A: 17%

Q: How did the growth turn out when `CC(C)Sc1nc(NC2CC2)c(C#N)c(-c2ccccc2)n1` was run?
A: 88.1%

Q: `COc1ccc(CN2[C@@H](C(=O)NCc3ccc(C(=O)NO)cc3)Cc3c([nH]c4ccccc34)[C@@H]2C)cc1` was tested. Which growth did it give?
A: 15.8%

Q: `COC1=C[C@]23CCC(=O)N2CCc2cc4c(cc2[C@@H]3[C@@H]1OC(=O)CCCC(C)C)OCO4` was tested. Which growth did it give?
A: 1.77% (active)

Q: `C=CC(=O)Nc1ccc(C(=O)/C=C/c2ccc(N(C)CCF)cc2)c(O)c1` was tested. Which growth did it give?
A: -19.5% (active)

Q: Which growth does the source give for `OCc1[nH]nc2cc(Nc3ncc4ccc(Br)c(OC5CCC(O)CC5)c4n3)ccc12` (configuration not stated) here?
A: -74.7% (active)

Q: `OCCNc1oc(-c2ccccc2)nc1[P+](c1ccccc1)(c1ccccc1)c1ccccc1` was tested. Which growth did it give?
A: 2.37% (active)

Q: With `CCCCOc1ccc(Nc2nc3ccccc3nc2Nc2ccc(OCCCC)cc2)cc1` as the molecule, how does the growth read?
A: 75.3%

Q: `C=C[C@@]12CN3CC[C@]1(O)[C@@](C(=O)OC)(CO2)c1[nH]c2ccccc2c1C3` was tested. Which growth did it give?
A: 42.6%

Q: How did the growth turn out when `COc1ccc(NC(=O)CSc2nnc(-c3ccc4nc(-c5ccc(Cl)cc5)[nH]c4c3)o2)cc1` was run?
A: 17.1%

Q: Which growth does the source give for `Cc1ccc(-c2ccc(SCC(=O)Nc3ccc(Cl)c(C(F)(F)F)c3)nn2)cc1` here?
A: 15.9%

Q: `CN1CCN(Cc2ccc(NC(=O)c3cncc(C#Cc4cnc5ccc(N[C@H]6CCOC6)nn45)c3)cc2C(F)(F)F)CC1` was tested. Which growth did it give?
A: -84.4% (active)

Q: `CN(C)c1ccc(/C=C/c2nc3ccccc3c(=O)n2CC(=O)Nc2ccccc2)cc1` was tested. Which growth did it give?
A: 26%

Q: `COc1ccccc1NCc1ccc(CO)n1-c1ccc(C)cc1` was tested. Which growth did it give?
A: 85.3%

Q: For `Cc1ccc(-c2nc3ccc(C(=O)N=Nc4c(O)[nH]c5ccc(Cl)cc45)cc3[nH]2)cc1`, which growth is on record?
A: -26.9% (active)

Q: Which growth does the source give for `CN1CCN(c2ccc(Nc3nc(N4CCN(S(=O)(=O)c5ccc(Cl)cc5)CC4)c4sccc4n3)cc2)CC1` here?
A: -83.5% (active)

Q: With `N#Cc1c(-c2ccc(Cl)cc2)cc(-c2ccccc2)nc1OCc1ccccc1` as the molecule, how does the growth read?
A: 53.8%

Q: For `CN1CCO/C1=C(/NC(=O)c1ccc(Cl)cc1)[P+](c1ccccc1)(c1ccccc1)c1ccccc1`, which growth is on record?
A: 62.9%

Q: With `O=C(Cc1ccc2c(c1)CN(C1CCC(=O)NC1=O)C2=O)NCCc1ccccc1` (configuration not stated) as the molecule, how does the growth read?
A: 18.9%

Q: With `N#Cc1c(NC(=O)c2ccc(C(F)(F)F)c(Cl)c2)sc2c1CCC(=O)C2` as the molecule, how does the growth read?
A: -3.57% (active)

Q: For `COc1ccc2[nH]c(=O)c(CSc3nccc(-c4ccc(Cl)cc4)n3)cc2c1`, which growth is on record?
A: 7.81% (active)

Q: Which growth does the source give for `C=C1CCC2C3(C)COC(c4c(F)cccc4F)OC3CCC2(C)C1C/C=C1/C(=O)OCC1O` (configuration not stated) here?
A: -12.6% (active)

Q: How did the growth turn out when `COc1ccc([C@H]2C(C(=O)c3ccc(Cl)cc3)C3(N[C@@H]2c2ccccc2)C(=O)Nc2ccc(Cl)cc23)cc1` (some centres not stated) was run?
A: -4.24% (active)
